Biological target: ELF4 (Homo sapiens, UniProt Q99607 1-663)
Assay: DAPPL (digital affinity profiling via proximity ligation, sequencing); 10 mM Tris-HCl pH 7.5, 50 mM NaCl, 1 mM DTT, 4% glycerol, room temperature, 30 min; GST-TFs on glutathione beads, 16-mer random dsDNA library, 0.1% formaldehyde crosslink after washing; high values mean tight binding
Settings: protein: recombinant; tags: N-terminal GST; dsDNA, one strand shown
Summary of the method: (§1)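 The binding signal reported is, for every hexamer, its read frequency for a factor over its read frequency for the tag-only sample. Reads came from pools of yeast-expressed, GST-fused human transcription factors on glutathione beads, barcoded with DNA and mixed with that sample, which were incubated with 200 nmole of a random double-stranded 16-mer DNA library in Tris/NaCl/DTT/glycerol buffer at room temperature for 30 min. After washing, the pools were crosslinked with 0.1% formaldehyde, proximity-ligated with BsaI/T4 ligase for 1 h at 37 °C, PCR-amplified and sequenced on an Illumina NextSeq500.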

Sequence of ELF4 (Q99607 whole entry): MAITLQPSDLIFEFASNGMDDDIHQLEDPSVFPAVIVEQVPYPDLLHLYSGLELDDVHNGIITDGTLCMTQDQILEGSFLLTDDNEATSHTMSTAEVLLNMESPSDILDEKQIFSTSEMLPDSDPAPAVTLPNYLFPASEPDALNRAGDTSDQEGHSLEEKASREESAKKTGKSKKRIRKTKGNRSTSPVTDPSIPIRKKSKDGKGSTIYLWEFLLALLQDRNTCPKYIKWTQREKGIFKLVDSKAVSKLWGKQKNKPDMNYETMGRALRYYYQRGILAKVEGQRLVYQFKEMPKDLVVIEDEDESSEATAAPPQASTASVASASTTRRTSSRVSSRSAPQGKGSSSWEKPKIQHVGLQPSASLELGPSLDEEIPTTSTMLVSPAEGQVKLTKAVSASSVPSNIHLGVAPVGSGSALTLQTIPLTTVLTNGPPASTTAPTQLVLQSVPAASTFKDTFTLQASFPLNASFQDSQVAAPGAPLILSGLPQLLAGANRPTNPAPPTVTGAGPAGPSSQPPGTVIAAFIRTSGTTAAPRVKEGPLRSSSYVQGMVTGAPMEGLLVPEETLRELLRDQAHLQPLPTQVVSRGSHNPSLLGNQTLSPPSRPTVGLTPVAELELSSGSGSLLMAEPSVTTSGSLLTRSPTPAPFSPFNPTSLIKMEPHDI

| Sequence | binding signal |
| --- | --- |
| GGTCTA | 1.11 fold enrichment (6-mer frequency, TF over GST control) |
| CACCAT | 1.12 fold enrichment (6-mer frequency, TF over GST control) |
| TGACGC | 1.37 fold enrichment (6-mer frequency, TF over GST control) |
| CGCACT | 1.29 fold enrichment (6-mer frequency, TF over GST control) |
| TTGGCC | 1.18 fold enrichment (6-mer frequency, TF over GST control) |
| CTATGT | 1.18 fold enrichment (6-mer frequency, TF over GST control) |
| GGAAGC | 1.4 fold enrichment (6-mer frequency, TF over GST control) |
| ACCCAC | 1.23 fold enrichment (6-mer frequency, TF over GST control) |
| GGCTTG | 1.07 fold enrichment (6-mer frequency, TF over GST control) |
| TGAACC | 1.15 fold enrichment (6-mer frequency, TF over GST control) |
| CCACAT | 1.21 fold enrichment (6-mer frequency, TF over GST control) |
| AAGTCA | 1.22 fold enrichment (6-mer frequency, TF over GST control) |
| CGTTAT | 1.16 fold enrichment (6-mer frequency, TF over GST control) |
| CACCCG | 1.18 fold enrichment (6-mer frequency, TF over GST control) |
| ACCCGG | 1.7 fold enrichment (6-mer frequency, TF over GST control) |
| ACCGCT | 1.14 fold enrichment (6-mer frequency, TF over GST control) |
| TGCACG | 1.13 fold enrichment (6-mer frequency, TF over GST control) |
| TGCTGA | 1.15 fold enrichment (6-mer frequency, TF over GST control) |
| TCATGG | 1.07 fold enrichment (6-mer frequency, TF over GST control) |
| CCCACC | 1.19 fold enrichment (6-mer frequency, TF over GST control) |

| Sequence | binding signal |
| --- | --- |
| GCGGAA | 1.21 fold enrichment (6-mer frequency, TF over GST control) |
| TCAATG | 1.06 fold enrichment (6-mer frequency, TF over GST control) |
| ACCGCC | 1.38 fold enrichment (6-mer frequency, TF over GST control) |
| TCAGCA | 1.1 fold enrichment (6-mer frequency, TF over GST control) |
| GTTTTG | 1.18 fold enrichment (6-mer frequency, TF over GST control) |
| GTTTCA | 1.33 fold enrichment (6-mer frequency, TF over GST control) |
| ACCCCC | 1.2 fold enrichment (6-mer frequency, TF over GST control) |
| CGGTTT | 1.21 fold enrichment (6-mer frequency, TF over GST control) |
| CGGAAA | 1.84 fold enrichment (6-mer frequency, TF over GST control) |
| GTAATG | 1.08 fold enrichment (6-mer frequency, TF over GST control) |
| CCTTGT | 1.29 fold enrichment (6-mer frequency, TF over GST control) |
| TGCAAT | 1.2 fold enrichment (6-mer frequency, TF over GST control) |
| TTGTTG | 1.21 fold enrichment (6-mer frequency, TF over GST control) |
| ATCACA | 1.1 fold enrichment (6-mer frequency, TF over GST control) |
| GGTGTT | 1.09 fold enrichment (6-mer frequency, TF over GST control) |
| GTGTTT | 1.18 fold enrichment (6-mer frequency, TF over GST control) |
| CCAACA | 1.13 fold enrichment (6-mer frequency, TF over GST control) |
| TGTCCA | 1.16 fold enrichment (6-mer frequency, TF over GST control) |
| CTGCAC | 1.2 fold enrichment (6-mer frequency, TF over GST control) |
| TTGGGC | 1.1 fold enrichment (6-mer frequency, TF over GST control) |

Biological target: T1, ELK4 (Homo sapiens, UniProt P28324-2 1-405)
T1 sequence: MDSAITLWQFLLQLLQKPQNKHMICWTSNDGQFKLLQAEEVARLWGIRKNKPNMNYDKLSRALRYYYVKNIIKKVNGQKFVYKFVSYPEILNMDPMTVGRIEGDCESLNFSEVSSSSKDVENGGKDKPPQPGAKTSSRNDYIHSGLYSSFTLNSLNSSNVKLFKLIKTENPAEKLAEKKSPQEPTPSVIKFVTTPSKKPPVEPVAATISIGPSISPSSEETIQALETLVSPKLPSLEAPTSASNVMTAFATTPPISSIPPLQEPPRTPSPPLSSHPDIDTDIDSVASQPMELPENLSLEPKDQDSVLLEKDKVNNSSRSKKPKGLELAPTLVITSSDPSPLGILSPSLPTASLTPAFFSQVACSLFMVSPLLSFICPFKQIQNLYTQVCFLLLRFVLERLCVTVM
Assay: as above
Settings: protein: recombinant; tags: N-terminal GST; dsDNA, one strand shown
Summary of the method: as §1

| Sequence | binding signal |
| --- | --- |
| GGTCTA | 1.04 fold enrichment (6-mer frequency, TF over GST control) |
| CACCAT | 1.21 fold enrichment (6-mer frequency, TF over GST control) |
| TGACGC | 1.3 fold enrichment (6-mer frequency, TF over GST control) |
| CGCACT | 1.1 fold enrichment (6-mer frequency, TF over GST control) |
| TTGGCC | 1.08 fold enrichment (6-mer frequency, TF over GST control) |
| CTATGT | 1.15 fold enrichment (6-mer frequency, TF over GST control) |
| GGAAGC | 1.43 fold enrichment (6-mer frequency, TF over GST control) |
| ACCCAC | 1.21 fold enrichment (6-mer frequency, TF over GST control) |
| GGCTTG | 1.12 fold enrichment (6-mer frequency, TF over GST control) |
| TGAACC | 1.19 fold enrichment (6-mer frequency, TF over GST control) |
| CCACAT | 1.28 fold enrichment (6-mer frequency, TF over GST control) |
| AAGTCA | 1.18 fold enrichment (6-mer frequency, TF over GST control) |
| CGTTAT | 1.15 fold enrichment (6-mer frequency, TF over GST control) |
| CACCCG | 1.29 fold enrichment (6-mer frequency, TF over GST control) |
| ACCCGG | 1.52 fold enrichment (6-mer frequency, TF over GST control) |
| ACCGCT | 1.18 fold enrichment (6-mer frequency, TF over GST control) |
| TGCACG | 1.24 fold enrichment (6-mer frequency, TF over GST control) |
| TGCTGA | 1.11 fold enrichment (6-mer frequency, TF over GST control) |
| TCATGG | 1.05 fold enrichment (6-mer frequency, TF over GST control) |
| CCCACC | 1.26 fold enrichment (6-mer frequency, TF over GST control) |

| Sequence | binding signal |
| --- | --- |
| GCGGAA | 1.05 fold enrichment (6-mer frequency, TF over GST control) |
| TCAATG | 1.04 fold enrichment (6-mer frequency, TF over GST control) |
| ACCGCC | 1.23 fold enrichment (6-mer frequency, TF over GST control) |
| TCAGCA | 1 fold enrichment (6-mer frequency, TF over GST control) |
| GTTTTG | 1.22 fold enrichment (6-mer frequency, TF over GST control) |
| GTTTCA | 1.28 fold enrichment (6-mer frequency, TF over GST control) |
| ACCCCC | 1.28 fold enrichment (6-mer frequency, TF over GST control) |
| CGGTTT | 1.23 fold enrichment (6-mer frequency, TF over GST control) |
| CGGAAA | 1.55 fold enrichment (6-mer frequency, TF over GST control) |
| GTAATG | 1.09 fold enrichment (6-mer frequency, TF over GST control) |
| CCTTGT | 1.37 fold enrichment (6-mer frequency, TF over GST control) |
| TGCAAT | 1.28 fold enrichment (6-mer frequency, TF over GST control) |
| TTGTTG | 1.19 fold enrichment (6-mer frequency, TF over GST control) |
| ATCACA | 1.02 fold enrichment (6-mer frequency, TF over GST control) |
| GGTGTT | 1.13 fold enrichment (6-mer frequency, TF over GST control) |
| GTGTTT | 1.11 fold enrichment (6-mer frequency, TF over GST control) |
| CCAACA | 1.08 fold enrichment (6-mer frequency, TF over GST control) |
| TGTCCA | 1.11 fold enrichment (6-mer frequency, TF over GST control) |
| CTGCAC | 1.29 fold enrichment (6-mer frequency, TF over GST control) |
| TTGGGC | 1.05 fold enrichment (6-mer frequency, TF over GST control) |

Biological target: T2, ETV2 (Homo sapiens, UniProt O00321 1-342)
T2 sequence: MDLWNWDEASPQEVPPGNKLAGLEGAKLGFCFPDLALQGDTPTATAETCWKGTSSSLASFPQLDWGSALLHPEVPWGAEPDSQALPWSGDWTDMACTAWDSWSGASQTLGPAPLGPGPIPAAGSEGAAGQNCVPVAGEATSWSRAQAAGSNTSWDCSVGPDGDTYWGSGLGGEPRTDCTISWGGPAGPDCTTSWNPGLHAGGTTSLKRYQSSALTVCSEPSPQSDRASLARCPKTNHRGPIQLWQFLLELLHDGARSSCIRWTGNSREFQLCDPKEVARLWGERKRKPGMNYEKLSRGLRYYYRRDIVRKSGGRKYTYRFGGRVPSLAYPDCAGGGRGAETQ
Assay: as above
Settings: protein: recombinant; tags: N-terminal GST; dsDNA, one strand shown
Summary of the method: as §1

| Sequence | binding signal |
| --- | --- |
| GGTCTA | 1.06 fold enrichment (6-mer frequency, TF over GST control) |
| CACCAT | 1.17 fold enrichment (6-mer frequency, TF over GST control) |
| TGACGC | 1.18 fold enrichment (6-mer frequency, TF over GST control) |
| CGCACT | 1.29 fold enrichment (6-mer frequency, TF over GST control) |
| TTGGCC | 1.08 fold enrichment (6-mer frequency, TF over GST control) |
| CTATGT | 1.14 fold enrichment (6-mer frequency, TF over GST control) |
| GGAAGC | 1.54 fold enrichment (6-mer frequency, TF over GST control) |
| ACCCAC | 1.19 fold enrichment (6-mer frequency, TF over GST control) |
| GGCTTG | 1.01 fold enrichment (6-mer frequency, TF over GST control) |
| TGAACC | 1.01 fold enrichment (6-mer frequency, TF over GST control) |
| CCACAT | 1.17 fold enrichment (6-mer frequency, TF over GST control) |
| AAGTCA | 1.21 fold enrichment (6-mer frequency, TF over GST control) |
| CGTTAT | 1.21 fold enrichment (6-mer frequency, TF over GST control) |
| CACCCG | 1.2 fold enrichment (6-mer frequency, TF over GST control) |
| ACCCGG | 1.63 fold enrichment (6-mer frequency, TF over GST control) |
| ACCGCT | 1.07 fold enrichment (6-mer frequency, TF over GST control) |
| TGCACG | 1.22 fold enrichment (6-mer frequency, TF over GST control) |
| TGCTGA | 1.15 fold enrichment (6-mer frequency, TF over GST control) |
| TCATGG | 1.04 fold enrichment (6-mer frequency, TF over GST control) |
| CCCACC | 1.15 fold enrichment (6-mer frequency, TF over GST control) |
| GCGGAA | 1.34 fold enrichment (6-mer frequency, TF over GST control) |
| TCAATG | 1.05 fold enrichment (6-mer frequency, TF over GST control) |
| ACCGCC | 1.13 fold enrichment (6-mer frequency, TF over GST control) |
| TCAGCA | 1.04 fold enrichment (6-mer frequency, TF over GST control) |
| GTTTTG | 1.26 fold enrichment (6-mer frequency, TF over GST control) |
| GTTTCA | 1.15 fold enrichment (6-mer frequency, TF over GST control) |
| ACCCCC | 1.05 fold enrichment (6-mer frequency, TF over GST control) |

— paper PMC7862700, “An all-to-all approach to the identification of sequence-specific readers for epigenetic DNA modifications on cytosine”
